SMILES strings stand for the structures. Active and inactive are the calls of the source. Calls come from the whole dose curve.

The test can be described thus: Normal 2 Cell Viability Secondary Assay for qHTS Assay for Epigenetic Modulators. As to conditions: Normal 2 bronchial epithelial viability, MTS, 4 days. An excerpt:
NIH Molecular Libraries Screening Centers Network [MLSCN] NIH Chemical Genomics Center [NCGC] MLSCN Grant: 1 X01 MH079860-01 Assay Provider: Elisabeth D. Martinez, University of Texas SW Medical Center NCGC Assay Overview: This secondary assay characterizes selected actives identified in the qHTS of the Locus Derepression (LDR) assay (PubChem AID 597). The LDR assay detects the derepression of a GFP reporter that is stably integrated in a region of the genome of murine c127i mammary cells that is presumably silenced. Compounds that cause derepression of the locus to express GFP are identified by enumerating GFP positive cells using a laser-scanning microplate cytometer. […] Normal 2 cell viability was measured using Cell Titer 96 AQueous One (Promega), an assay which detects the ability of metabolically active cells to reduce a tetrazolium salt substrate (MTS), into a soluble formazan product that can be measured by colorimetry.
NCGC Assay Protocol Summary Normal 2 cells were plated in 96-well flat bottom tissue culture dishes (Corning) and grown overnight at 37 C and 5% CO2, then treated with compounds, incubated 4 days, and assayed for viability using the Cell Titer 96 AQueous One kit (Promega) according to the manufacturer's protocol. Absorbance at 490 nm and 650 nm (reference) was measured by a Spectra Max (Molecular Devices). […]

`CN1CSC(=S)N(C)C1`: the compound was called inactive.

The values are drawn from PubChem BioAssay AID1039 (National Center for Advancing Translational Sciences (NCATS), 2008).
